# High-throughput results: PubChem, several laboratories
# Htt clearance: clearance of mutant huntingtin inclusions, primary screen, imaging, HeLa Exon1htt(103Q)mCFP, confocal imaging | inhibition, % at 1.5 µM | actives 0.42% (n = 47,000) | aggregate imaging; zero = plate's median compound well;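 active = inhibition of aggregate fluorescence above about 70%, also judged a hit by eye on the cell image, limit read from the data, passing the limit was not always enough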;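 note: cells exposed to compound for three days before fixation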
# M1 antagonist: antagonists of rat M1 muscarinic receptor. B-score at 10 µM. actives 3.4% (n = 64,000). CHO-M1 cells, Fluo-4 calcium, ACh EC80 antagonist mode; hits give low values. Muscarinic acetylcholine receptor M1 (Rattus norvegicus), P08482;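 active = calcium fluorescence response, raw or row-and-column corrected B-score, differing from the plate sample mean either way at a set confidence level, mostly lower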
# Target sequence (P08482 whole entry, looked up): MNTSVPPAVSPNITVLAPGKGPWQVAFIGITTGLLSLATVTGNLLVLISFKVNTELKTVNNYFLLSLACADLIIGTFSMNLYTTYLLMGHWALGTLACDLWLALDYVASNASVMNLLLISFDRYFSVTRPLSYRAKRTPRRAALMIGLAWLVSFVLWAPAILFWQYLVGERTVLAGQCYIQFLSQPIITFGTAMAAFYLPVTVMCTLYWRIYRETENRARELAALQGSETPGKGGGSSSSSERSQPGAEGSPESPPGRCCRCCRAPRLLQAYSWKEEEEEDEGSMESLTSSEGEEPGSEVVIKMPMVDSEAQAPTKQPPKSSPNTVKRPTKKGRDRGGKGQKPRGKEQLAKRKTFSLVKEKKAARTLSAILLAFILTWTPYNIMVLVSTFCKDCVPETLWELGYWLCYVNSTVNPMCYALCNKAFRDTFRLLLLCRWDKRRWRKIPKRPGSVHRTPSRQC
# NADH coupling: inhibitors of PK/LDH coupling enzymes, profiling panel, artefact control, biochemical, MLSMR library; AID 774, 2007; IC50, µM (series often up to 10 µM), without a hit: at the highest dose inhibition; actives 0.02% (n = 65,000); coupled PK/LDH NADH assays, four targets;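 active = single-dose screening hits from any of four coupled enzyme assays that gave an IC50 when retested across doses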;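 note: the DPM-DC format reads NADH fluorescence rather than 340 nm absorbance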
# M1 ag: M1 muscarinic receptor agonists, primary screen, CHO-M1 cells, Fluo-4 calcium, agonist mode; Muscarinic acetylcholine receptor M1; Fluo-4 calcium fluorescence; hits give high values; B-score at 10 µM; actives 3% (n = 64,000);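 active = fluorescence rise, raw or as B-score row- and column-corrected plate score, outside the 99.7% band of its plate's samples, either direction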
# Fluor 339 460: intrinsic fluorescence of library compounds, ex339/em460 – biochemical, MLSMR library, data from DPM-DC assay, artefact control, profiling panel. actives 5.5% (n = 65,000). compound autofluorescence, ex339/em460 nm, NADH buffer; hits give high values; 1 = no-compound wells, NADH background. fluorescence fold increase at 10 µM;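 active = at 10 µM, mean starting fluorescence two-fold or more over control wells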;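 note: signal is the first read of a kinetic run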
# Abs 340nm: compound light absorbance at 340 nm, profiling panel, artefact control, biochemical, MLSMR library, data from PS, PMK, MK assays; compound absorbance at 340 nm, fold over control; fold change at 10 µM; 65,000 tested, under 10 active;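 active = at 10 µM dose, initial 340 nm absorbance at least 2 fold that of control wells; inactive = change under 2 fold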;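 note: initial absorbance extrapolated from kinetic A340 decline of NADH oxidation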
# * hit, by the source's call; nt = no result given. Compounds with a hit are over-represented: about 9.3% of the library has one in this group of screens.
SMILES,Htt clearance,M1 antagonist,NADH coupling,M1 ag,Fluor 339 460,Abs 340nm
CS(=O)(=O)N(Cc1ccc(C(=O)NCc2ccco2)cc1)c1ccccc1,2,1.9*,11%,-0.0035,0.86,1
c1ccc(-c2csc3ncnc(NCCN4CCOCC4)c23)cc1,nt,-0.69,7%,-0.77,1.1,1.1
CC(=O)Nc1ccc(C2Nc3ccccc3C(=O)N2C2CCCCC2)cc1 (configuration not stated),6,0.34,7%,-1.2,2.2*,1
CCN(CC)C(=O)c1cc2c(=O)n3cccc(C)c3nc2n1C,-86,0.14,10%,0.48,5*,1.1
CCOC(=O)c1ccccc1NC(=O)c1c(O)c2ccccc2n(CC)c1=O,nt,-0.22,2%,-0.1,1.1,1
CC(=O)Oc1cc2oc(=O)cc(C)c2cc1OC(C)=O,nt,0.3,9%,-0.036,2.2*,1.1
Cc1c(O)ccc2c3c(c(=O)oc12)CCCC3,36,-0.24,9%,-1.5,3.9*,1.1
O=S(=O)(c1cccc(-c2nnc(SCc3nc4ccccc4s3)o2)c1)N1CCOCC1,nt,-0.8,5%,0.26,1.1,1
CCn1c(NCc2cccs2)nc2ccccc21,25,nt,1%,nt,1.1,1.1
COc1ccc2[nH]c(=O)c(CN(CCCN(C)C)C(=O)Nc3ccccc3)cc2c1,nt,2.1,13%,-0.0065,2.7*,1.1
Cc1c(NC(=O)c2ccc3c(c2)OCO3)c(=O)n(-c2ccccc2)n1C,nt,0.45,7%,0.44,1.1,1
CCOC(=O)c1cc2c(nc1N)CC(C)(C)OC2,66,nt,nt,nt,nt,nt
COc1cc(OC)cc(C(=O)Nc2ccccc2N2CCOCC2)c1,nt,-0.14,7%,6.5*,1.1,0.98
COCCN1C=C(C(=O)OC)C(c2ccc(OC)c(OC)c2)C(C(=O)OC)=C1,nt,0.46,11%,0.11,2.2*,1.1
C=CCn1c(=N)c(C(=O)NCCCOC)cc2c(=O)n3ccccc3nc21,nt,-0.96,14%,-1.4,3.7*,1
Cc1ccccc1N1C(=O)c2ccccc2N2C(=O)c3ccccc3C12 (configuration not stated),-16,nt,nt,nt,nt,nt
CCC(=O)N1c2ccc(S(=O)(=O)CCC(=O)NC3CCCC3)cc2CC1C (configuration not stated),-28,0.042,7%,-0.23,1.1,0.98
Nc1nc(SCC(=O)NCc2ccccc2)n[nH]1,-11,0.74,7%,0.74,1.1,0.98
O=c1oc2c3c4c(cc2cc1-c1nc2ccccc2[nH]1)CCCN4CCC3,nt,-15*,11%,338*,2.1*,0.9
CN(C)c1ccc(C2CC(=O)NC3=C2C(=O)CC(C)(C)C3)cc1 (configuration not stated),18,-0.042,2%,0.25,1.1,1
Cc1sc(NC(=O)c2ccco2)nc1-c1ccccc1,36,nt,nt,nt,nt,nt
Cc1sc2nc3n(c(=O)c2c1C)Cc1ccccc1-3,nt,-0.81,7%,0.65,3.7*,1.1
COc1ccc(NC(=O)c2oc3ccccc3c2C)c(OC)c1,-282,0.057,2%,-0.075,1.1,1.1
CC(C)c1ccc2oc(-c3ccc(NC(=O)c4ncn[nH]4)cc3)nc2c1,12,0.44,8%,-0.65,3.6*,1.1
COc1nc(C)nc2c1sc(=S)n2C,-34,-0.69,2%,0.086,1.1,1.1
SMILES,Htt clearance,M1 antagonist,NADH coupling,M1 ag,Fluor 339 460,Abs 340nm
CCCC(=O)N=C1SC2CS(=O)(=O)CC2N1c1ccc(CC)cc1 (configuration not stated),nt,0.0046,1%,0.17,0.7,0.97
CCOC(=O)c1[nH]c2ccc(OCC)cc2c1NC(=O)CN1CCN(c2ccccc2)CC1,nt,1.3,3%,-0.22,3.2*,1.1
CN(C)C(=O)COc1ccc2ccc(=O)oc2c1,20,0.96,6%,0.051,2.2*,1.1
Cn1cc(C(=O)N2CCN(C(=O)c3ccco3)CC2)c2c3ccccc3n(C)c2c1=O,nt,0.36,12%,0.5,3.5*,1.1
COc1ccccc1-c1c(C)nn2c(N3CCN(c4ccccc4OC)CC3)cc(C)nc12,nt,-0.22,14%,-0.062,1.6,1.1
CCOc1cc(C(=O)N(C)Cc2cc3cc(OC)ccc3[nH]c2=O)cc(OCC)c1OCC,-5,0.15,6%,-0.52,1.6,1
COC(=O)CN(c1ccccn1)S(=O)(=O)c1ccccc1,-55,0.75,10%,-0.68,3.1*,1
COc1ccc(-c2ccc(-c3noc(-c4ccc(OC)c(OC)c4)n3)c(OC)n2)cc1,nt,0.0094,15%,-0.3,3.9*,1.1
CCN(CC)c1ccc2c(c1)C(=O)N(C)C2=O,16,-0.35,5%,0.64,1.2,1
COc1ccc(S(=O)(=O)N2CCN(CC(=O)Nc3cc(C(F)(F)F)ccc3Cl)CC2)cc1,nt,-0.095,7%,-0.64,1.1,1
COc1ccc(C(=O)COC(=O)Cn2nnc3ccccc32)cc1Br,nt,nt,3%,nt,1.2,1
CNC(=O)c1cc2c(=O)n3cc(C)ccc3nc2n(C(C)C)c1=N,nt,-0.29,7%,17*,5*,1
COc1ccc(-c2cc3nc4n(c(=O)c3s2)CCOC4)cc1,nt,-0.36,2%,-0.76,2.4*,1.1
CCOC(=O)c1ccc(NC(=O)C2CC2)cc1,nt,0.95,7%,-0.46,1.1,0.95
N#Cc1nc(-c2ccc(OCc3ccccc3)cc2)oc1N1CCC(C(N)=O)CC1,nt,0.4,9%,0.31,4*,1.1
Cc1cc(C)c2cc(CN(CC3CCCO3)S(=O)(=O)c3ccc4c(c3)OCCO4)c(=O)[nH]c2c1 (configuration not stated),20,0.013,8%,0.79,1.5,1
CC(C)c1ccccc1OCCNS(C)(=O)=O,22,0.66,0%,0.55,1.1,1.1
CC(=NCCN1CCNCC1)C1=C(O)CC(C)(C)CC1=O,3,-0.57,1%,0.31,1.1,1
COc1ccccc1C1NC(=O)NC(C)=C1C(C)=O (configuration not stated),71*,-1.4,6%,0.3,1.1,1
Cc1cccc(C(=O)NCCN2CCN(c3ccccc3)CC2)c1,nt,0.6,7%,0.048,1.1,1
O=C(O)CC(c1ccccc1)c1ccccc1,86*,-0.22,8%,-0.2,1.1,1
CCOC(=O)c1cc2c(=O)n3cccc(C)c3nc2n(CCc2ccccc2)c1=N,nt,0.54,3%,-2,2.3*,0.98
